This passage reports AC50 and outcome results from PubChem BioAssay (EPA / NIEHS).

Records with an inconclusive call do not appear. The source made the active and inactive calls. The calls were made as follows, unless noted: active = hit-call score of the fitted dose curve at least 0.9, where 1 is the maximum; inconclusive = response in the unintended direction; inactive = score below 0.9.

In assay [1] the test system is Thyroperoxidase (TPO), gene 54314. Nature of the assay: CCTE_Simmons_AUR_rTPO: CCTE's Amplex UltraRed Assay for Thyroperoxidase (TPO) Inhibition, Simmons Lab (AID 2283662).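 As to AC50: potency for loss of signal meaning inhibition of peroxidase activity.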 The gist of the method: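 Cell-free peroxidase activity assay using rat thyroid gland microsomes with excess H2O2 (300 uM) and 25 uM Amplex UltraRed. Compounds tested from 5 nM to 87.5 uM; fluorescence measured after 30 min at 37C, analysed relative to DMSO baseline.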

Assay [2] in a line: CCTE_Simmons_CellTiterGLO_HEK293T: Viability Assessment in CCTE's Assays for Thyroperoxidase (TPO) Inhibition, Simmons Lab (AID 2283665).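 As to AC50: cells exposed to compound for 24 h before readout; actives reduce ATP signal below DMSO vehicle meaning cytotoxicity.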 The gist of the method: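 Cells were seeded overnight, then exposed to an eight-point series up to 87.5 uM final for 24 hours. CellTiter-Glo reagent was added and luminescence read after 20 min, giving ATP-based viability versus DMSO.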
For orientation: Cellular ATP, detected with luciferase, serves as a proxy for viable cell number.

Assay [3] can be described thus: CEETOX_H295R_MTT_cell_viability: Viability Assessment in the CeeTox HT-H295R MTT Assay (AID 2283718; active = hit-call score of the fitted dose curve at least 0.9, where 1 is the maximum; inactive = score below 0.9;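 as to AC50: curve fitted both ways so AC50 may mark viability loss or gain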). The gist of the method: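 MTT reduction (0.5 mg/ml, 4 h at 37 C; absorbance at 570 and 650 nm) gave viability as background-corrected percent change versus controls. H295R cells had 48 h forskolin (10 uM) prestimulation, then 48 h chemical exposure at 0.1% DMSO.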

The nature of assay [4]: STM_H9_OrnCyssISnorm_ratio: Stemina devTOX quickPredict H9 human embryonic stem cell (hESC)-based Assay for Ornithine (ORN):Cystine (CYSS) Ratio (AID 2283714). An outline of the steps: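 Ratio of internal-standard-normalized ornithine to cystine, measured by UPLC-HRMS in spent media from the last 24 h. H9 cells kept pluripotent, dosed 72 h with daily media and compound renewal; DMSO 0.1% serves as baseline.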

Assay [5] in a line: Tanguay_ZF_120hpf_OTIC_legacy: (Legacy) Oregon State University Tanguay Lab 120 Hour Post-fertilization zebrafish Assay for Otic Vesicle Malformation (AID 2283639). The gist of the method:
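Statically exposed wild-type 5D zebrafish embryos, kept sealed and dark at 28C through 120 hours post fertilization, were examined by brightfield microscopy for otic vesicle defects. Responses were recorded as present or absent and analysed relative to DMSO.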

Assay [6] is described as follows: Tanguay_ZF_120hpf_PE_legacy: (Legacy) Oregon State University Tanguay Lab 120 Hour Post-fertilization zebrafish Assay for Pericardial Edema (AID 2283640). The gist of the method:
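Zebrafish larvae are exposed from early development to 120 hpf at 28C, with 0.64% DMSO final. Each surviving larva receives a yes/no pericardial edema call by brightfield imaging, analysed relative to the DMSO baseline.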

A short description of assay [7]: Tanguay_ZF_120hpf_BRAI_legacy: (Legacy) Oregon State University Tanguay Lab 120 Hour Post-fertilization zebrafish Assay for Brain Malformation (AID 2283641). An outline of the steps:
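Static exposure of staged wild-type embryos until 120 hpf, kept at 28C with light excluded and final DMSO of 0.64% (vol/vol). Presence or absence of brain malformation was noted under brightfield; mortality precluded scoring.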

The nature of assay [8]: Tanguay_ZF_120hpf_SOMI_legacy: (Legacy) Oregon State University Tanguay Lab 120 Hour Post-fertilization zebrafish Assay for Somite Malformation (AID 2283647). An outline of the steps:
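Somitogenesis defects are recorded as binary calls in whole larvae at 120 hpf after continuous static chemical exposure starting at 6 hpf in dechorionated 5D embryos. DMSO serves as negative control and baseline.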

A short description of assay [9]: Tanguay_ZF_120hpf_PFIN_legacy: (Legacy) Oregon State University Tanguay Lab 120 Hour Post-fertilization zebrafish Assay for Pectoral Fin Malformation (AID 2283648).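 Also: each larva judged yes or no for fin defect by brightfield with dead larvae skipped.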 An outline of the steps:
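Pectoral fin malformation was recorded as a binary endpoint at 120 hpf in wild-type Tropical 5D larvae, which had been dechorionated and exposed statically from 6 hpf at 28C in 0.64% DMSO. Dead embryos were excluded.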

A short description of assay [10]: Tanguay_ZF_120hpf_CFIN_legacy: (Legacy) Oregon State University Tanguay Lab 120 Hour Post-fertilization zebrafish Assay for Caudal Fin Malformation (AID 2283649). The gist of the method:
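Single dechorionated 5D wild-type embryos are dosed at 6 hpf (final DMSO 0.64%) and held statically at 28C. Caudal fin malformation is recorded as present or absent at 120 hpf under brightfield, excluding dead embryos.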

A short description of assay [11]: Tanguay_ZF_120hpf_PIG_legacy: (Legacy) Oregon State University Tanguay Lab 120 Hour Post-fertilization zebrafish Assay for Pigmentation Malformation (AID 2283650). The gist of the method:
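Pigment malformation recorded as a binary call at 120 hpf in zebrafish (Tropical 5D) exposed singly from 6 hpf after pronase dechorionation. Static, sealed, 28C exposure, 0.64% DMSO; mortality excludes scoring; positive-direction fit against DMSO.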

Assay [12] is described as follows: Tanguay_ZF_120hpf_CIRC_legacy: (Legacy) Oregon State University Tanguay Lab 120 Hour Post-fertilization zebrafish Assay for Circulatory Malformation (AID 2283651). An outline of the steps: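 Embryos are dechorionated at 4 hpf, plated one per well at 6 hpf, then held under static exposure at 28C until 120 hpf. Malformations are recorded as binary calls; mortality excludes other endpoints.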

Assay [13] can be described thus: Tanguay_ZF_120hpf_SWIM_legacy: (Legacy) Oregon State University Tanguay Lab 120 Hour Post-fertilization zebrafish Assay for Swim Bladder Malformation (AID 2283654).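 Also: swim bladder malformation in each larva scored yes or no under brightfield.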 The gist of the method:
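Scoring is binary for swim bladder defects at 120 hpf, by brightfield inspection of zebrafish larvae. Embryos were exposed singly from 6 hpf after pronase dechorionation, at 28C with 0.64% DMSO; mortality excluded scoring.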

Assay [14] in a line: Tanguay_ZF_120hpf_TRUN_legacy: (Legacy) Oregon State University Tanguay Lab 120 Hour Post-fertilization zebrafish Assay for Truncated Body (AID 2283655). An outline of the steps:
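Single dechorionated zebrafish embryos received test chemical from 6 hpf in 0.64% DMSO, kept at 28C. At 120 hpf, brightfield inspection noted any truncated body.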

The nature of assay [15]: Tanguay_ZF_120hpf_NC_legacy: (Legacy) Oregon State University Tanguay Lab 120 Hour Post-fertilization zebrafish Assay for Notochord and Tail Malformation (AID 2283656). The gist of the method: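 Binary scoring of notochord distortion by brightfield microscopy; embryos dying were not scored. Wild-type Tropical 5D embryos, chorion removed, exposed singly and statically from 6 to 120 hpf, 28C, sealed, 0.64% DMSO.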

Assay [16] in a line: Tanguay_ZF_120hpf_TR_legacy: (Legacy) Oregon State University Tanguay Lab 120 Hour Post-fertilization zebrafish Assay for Touch Response (AID 2283667). An outline of the steps:
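Binary touch-response endpoint in larvae at 120 hpf after static waterborne exposure from embryo stage (28°C, 0.64% DMSO vehicle, 5 uM trimethyltin chloride as positive control); embryos dead at 24 or 120 hpf excluded; fitted as gain versus DMSO.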

A short description of assay [17]: Tanguay_ZF_120hpf_ActivityScore_legacy: (Legacy) Oregon State University Tanguay Lab 120 Hour Post-fertilization zebrafish Assay Score for Activity (AID 2283742). An outline of the steps:
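Binary scoring of mortality and morphology by brightfield at 24 and 120 hpf, summarised into one activity score from 18 components relative to DMSO. Wild-type Tropical 5D zebrafish, chorion removed at 4 hpf, static exposure 6–120 hpf, 28 °C.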

The target in assay [18] is zebrafish Estrogen Receptor (ESR1), esr1 (gene 259252) (UniProt P57717). The experiment in a line: ATG_zfER1_XSP1: Attagene TRANS-FACTORIAL Multi-Species (XSP1) HepG2 Assay for zebrafish Estrogen Receptor (ESR1) (AID 2283772). An outline of the steps:
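Reporter mRNA induction, gauged via RT-PCR/capillary electrophoresis fluorescence relative to DMSO controls, in HepG2 cells transiently carrying GAL4-UAS reporter units; 24 h dosing.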

Assay [19] is described as follows: STM_H9_OrnithineISnorm_perc: Stemina devTOX quickPredict H9 human embryonic stem cell (hESC)-based Assay for Ornithine (ORN) Metabolite Biomarker, Normalized (AID 2283712; active = hit-call score of the fitted dose curve at least 0.9, where 1 is the maximum; inactive = score below 0.9;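 also: ornithine released into spent medium during last day measured by mass spectrometry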). The gist of the method: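 Ornithine secreted by H9 hESCs after 72h compound treatment (daily media/compound renewal) was quantified in final-day media by UPLC-HRMS. Values are isotope-standard-normalized, expressed relative to 0.1% DMSO, fitted in positive direction.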

A short description of assay [20]: STM_H9_CystineISnorm_perc: Stemina devTOX quickPredict H9 human embryonic stem cell (hESC)-based Assay for Cystine (CYSS) Metabolite Biomarker, Normalized (AID 2283713; active = hit-call score of the fitted dose curve at least 0.9, where 1 is the maximum; inactive = score below 0.9). An outline of the steps:
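Cells are held undifferentiated and treated for 72h, receiving fresh medium with compound every 24h. Cystine secreted during the final day is quantified by UPLC-HRMS against a labeled spike-in, then expressed relative to the DMSO vehicle median.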

Sequence of zebrafish Estrogen Receptor (ESR1), esr1 (gene 259252) (P57717 whole entry, looked up, the tested form may be a part): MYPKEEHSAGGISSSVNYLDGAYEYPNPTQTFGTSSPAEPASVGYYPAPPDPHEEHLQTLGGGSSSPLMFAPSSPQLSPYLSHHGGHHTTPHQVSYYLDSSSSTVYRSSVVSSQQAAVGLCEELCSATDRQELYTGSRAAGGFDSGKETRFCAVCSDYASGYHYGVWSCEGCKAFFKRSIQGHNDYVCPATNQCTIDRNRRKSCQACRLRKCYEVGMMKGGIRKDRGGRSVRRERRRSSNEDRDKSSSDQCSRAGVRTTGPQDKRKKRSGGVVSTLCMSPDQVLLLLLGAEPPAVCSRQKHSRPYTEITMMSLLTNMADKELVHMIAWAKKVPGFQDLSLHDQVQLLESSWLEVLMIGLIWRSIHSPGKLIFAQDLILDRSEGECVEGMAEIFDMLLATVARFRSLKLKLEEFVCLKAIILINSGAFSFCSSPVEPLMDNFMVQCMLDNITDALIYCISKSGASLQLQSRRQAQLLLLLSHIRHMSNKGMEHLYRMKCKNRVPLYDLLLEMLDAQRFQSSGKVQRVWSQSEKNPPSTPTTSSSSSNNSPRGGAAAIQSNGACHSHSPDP

The term AC50 denotes the concentration giving half of the maximal activity seen. As for `CC(C)c1ccc(O)c(C(C)C)c1`, the AC50 in assay [1] was 29.7 µM (active); in assay [2] it was 28.4 µM (active). In [3], the outcome was inactive.
For the molecule `N#Cc1ccc(C2CCCc3cncn32)cc1` (configuration not stated), the molecule was classed as inactive in assay [3].
Take `COC(=O)C=Cc1ccccc1`: in assay [4], the result was inactive.
As to `C=C[C@@]1(C)CC(=O)[C@]2(O)[C@@]3(C)[C@@H](O)CCC(C)(C)[C@@H]3[C@H](O)[C@H](OC(C)=O)[C@@]2(C)O1`, in assay [3], the molecule was classed as inactive.
The same measure, in the same setting: the same measure for `C=CC(=O)OCCCCCCOC(=O)C=C`: “inactive”.
With `CCCCCCOc1ccc(N)cc1`, in assay [1], the AC50 was 0.494 µM (active).
Consider `C1CNCCN1`, for which the outcome in assay [5], in assay [6], in assay [7], in assay [8], in [9] and in [10] was inactive. For the same molecule, the result in [11], in [12], in assay [13], in assay [14], in [15] and in assay [16] was inactive. In addition, the outcome in assay [17] was inactive.
In the case of `N#Cc1ccc(C(c2ccc(C#N)cc2)n2cncn2)cc1`, the outcome in [1] and in [3] was inactive.
Consider `CCN1CN(CC)CN(CC)C1`, for which, in [3], the AC50 is 0.396 µM (active).
As to `CCc1occc(=O)c1O`, the AC50 in [1] was 31 µM (active).
Consider `O=S(=O)(O)c1ccc(N=Nc2c(O)ccc3ccccc23)cc1`, for which, in assay [1], the call was inactive. Also, the AC50 in [2] was 18.1 µM (active).
Consider `CCCC=C(C=O)CC`, for which, in assay [3], the molecule was classed as inactive.
In the case of `CC(C)(C)NC(=O)[C@H]1CC[C@H]2[C@@H]3CC[C@H]4NC(=O)C=C[C@]4(C)[C@H]3CC[C@]12C`, the molecule was called inactive in assay [3] and in assay [18].
For `O=C(O)c1cc(O)c2ccccc2c1O`, the values for the AC50 in assay [1] and in [2] were 30.7 µM (active) and 28.6 µM (active), respectively. The molecule was classed as inactive in assay [3].
Take `CCCCC1C(=O)N(c2ccccc2)N(c2ccccc2)C1=O`: in assay [1], the half-maximal activity concentration (AC50) was 39.6 µM (active). Besides, the molecule was classed as inactive in assay [2], in assay [4] and in assay [3].
`COc1ccc(-c2coc3cc(O)cc(O)c3c2=O)cc1`: the half-maximal activity concentration (AC50) was 21.4 µM (active) in [1] and 86.5 µM (active) in assay [2]. The result in assay [3] was inactive.
As for `c1ccc(Nc2cccc3ccccc23)cc1`, the half-maximal activity concentration (AC50) in assay [1] was 5.32 µM (active); in assay [2] it was 28.4 µM (active).
On to `Oc1ccccc1Cc1ccccc1O`, for which, in [4], the AC50 is 60.6 µM (active).
In the case of `C/C=C/C=C/CCCCCCCO`, the AC50 in assay [1] was 25.8 µM (active); in assay [2], 87.2 µM (active).
Consider `O=c1c(O)c(-c2ccc(O)cc2O)oc2cc(O)cc(O)c12`, for which, in assay [1], the AC50 is 0.337 µM (active). In [2], the molecule was classed as inactive.
As for `COc1ccc(C(=O)/C(Br)=C\C(=O)O)cc1`, the AC50 in assay [3] is 76.4 µM (active).
`CC1(C)[C@@H]2CC[C@@]1(C)C(=O)C2`: the result in [19] and in assay [20] was inactive.
On to `CC1=NN(c2ccc(S(=O)(=O)O)cc2)C(=O)C1N=Nc1ccccc1` (configuration not stated), for which the call in [1] and in [2] was inactive.
